Assay results taken from the supplement of paper PMC6763611.

Test system: Plasmodium falciparum NF54
Test: growth inhibition relative to untreated control; higher = more inhibition
Conditions: 72 h
Procedure, shortened: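 In dark 96-well half-area plates, each well held 100 μL of P. falciparum NF54 ring-stage culture at 1% parasitemia and 1% hematocrit. The cultures received a single test-compound dose of 5 μM or 1 μM and were kept at 37 °C for 72 h, in minimal RPMI either plain or enriched with folate (2.2 μM), pABA (7.3 μM), pHBA (7.3 μM), tyrosine (111 μM), phenylalanine (90 μM) and tryptophan. SYBR Green staining gave growth inhibition, expressed against untreated wells, with uninfected erythrocytes serving as the background.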

[1] = 1 µM, MM + chorismate end-products (CM screening medium)
[2] = 5 µM, MM + chorismate end-products (CM screening medium)

| SMILES | growth inhibition [1] [%] | growth inhibition (1 µM, minimal medium (MM)) [%] | growth inhibition [2] [%] | growth inhibition (5 µM, minimal medium (MM)) [%] |
| --- | --- | --- | --- | --- |
| COc1nc2ccc(Br)cc2cc1[C@@H](c1ccccc1)[C@@](O)(CCN(C)C)c1cccc2ccccc12 | 73.2 | 77.4 | 99.4 | 88.2 |
| CC(=O)N1CCc2cc3nc(C)cc(C)c3cc21 | 13.3 | < 0 | 38.1 | < 0 |
| Nc1ncnc2c1ncn2C[C@@H](O)[C@@H](O)C(=O)O | 44.8 | 43 | 48.6 | < 0 |
| Cc1cccc(-c2nc(Nc3ccncn3)c3sccc3n2)n1 | 81.1 | 89.4 | > 100 | 98.7 |
| Cc1nc(-c2cccc(NCc3ccccc3)c2)[nH]c1C | 63.5 | 35.9 | 93.4 | 94.7 |
| C[C@H]1COc2c(N3CCN(C)CC3)c(F)cc3c(=O)c(C(=O)O)cn1c23 | 17.1 | < 0 | 5.29 | 15.8 |
| COCC(C)NC(=O)CSc1ncnc2sc(-c3ccccc3)cc12 (stereo not drawn) | 11.3 | < 0 | < 0 | < 0 |
| O=C(Nc1ccc2c(c1)B(O)OC2)c1ccccc1C(F)(F)F | 69.1 | 67.8 | 74.6 | 87 |
| O=C1COCc2ccc(Br)cc2N1Cc1ccc(C(F)(F)F)cc1 | 56 | 96.7 | > 100 | 85.1 |
| Cc1cc(C)c2cc(C(=O)NC3CCCCCCC3)[nH]c2c1 | 34.2 | 0.728 | 55.4 | < 0 |
| CCc1nc2ccc(Cl)cn2c1C(=O)NCc1ccc(N2CCC(c3ccc(OC(F)(F)F)cc3)CC2)cc1 | < 0 | < 0 | 91 | 71.4 |
| CC(C)(C)c1cc(C(=O)Nc2cccnc2)cc(C(=O)Nc2cccnc2)c1 | 88.9 | 94.2 | 87.5 | 88.6 |
| COc1cc(C2=NCCN2)ccc1-c1cn(-c2cccc(C3=NCCN3)c2)nn1 | 68.5 | 86.7 | > 100 | 88.7 |
| COc1cccc(-c2nc3c(N4CCCC4)cccc3n2CC2CCCN2)n1 (stereo not drawn) | 79.8 | 71.2 | 96.1 | 89.8 |
| Cc1ccc2cc(C3NC(=O)c4ccccc4N3)c(Cl)nc2c1 (stereo not drawn) | 86 | 82.6 | 95.2 | 88.5 |
| Cc1cc(O)nc(-n2nc(C)cc2C)n1 | 5.27 | < 0 | < 0 | < 0 |

| SMILES | growth inhibition [1] [%] | growth inhibition (1 µM, minimal medium (MM)) [%] | growth inhibition [2] [%] | growth inhibition (5 µM, minimal medium (MM)) [%] |
| --- | --- | --- | --- | --- |
| COC(=O)Nc1nc2cc(C(=O)c3ccccc3)ccc2[nH]1 | 12 | < 0 | 5.63 | < 0 |
| CC(=O)NCC1CN(c2ccc(-c3ccc(CO)cc3)c(F)c2)C(=O)O1 (stereo not drawn) | < 0 | 7.91 | 31.4 | 17.6 |
| O=C(NCCc1ccn(-c2ccccc2)n1)C1CCCCC1 | 13.1 | 20.1 | < 0 | 3.27 |
| CNC(=O)CNc1nc(-c2ccccn2)nc2scc(-c3ccccc3)c12 | 8.9 | 9.62 | 61.2 | 37.3 |
| CS(=O)(=O)c1cccc(-c2cnc3[nH]cc(-c4ccc(CCC(=O)O)cc4)c3c2)c1 | 79 | 70.7 | > 100 | 86.2 |
| CCC(=O)Nc1ccccc1C(=O)Nc1ccccn1 | < 0 | < 0 | < 0 | < 0 |
| O=C(Nc1ccnc(-c2cccnc2)n1)c1cc(C(F)(F)F)cc(C(F)(F)F)c1 | 13.6 | 20.9 | 93.8 | 86.6 |
| CC(C)(C)OC(=O)N1CCN(c2cc(-c3ccc(Oc4ccccc4)cc3)n[nH]2)CC1 | < 0 | 18 | 64.8 | 16.8 |
| COc1ccc(C2CC(c3cccs3)=NN2C(=O)c2ccco2)cc1OC (stereo not drawn) | 91.4 | 89.5 | 91.4 | 93.4 |
| O=C(c1[nH]nc2c1CCCC2)N1CCN(Cc2ccc3c(c2)OCO3)CC1 | < 0 | 13 | < 0 | < 0 |
| CC(=O)NCC1CN(c2ccc(-c3ccc(CNCc4cn[nH]n4)cc3)c(F)c2)C(=O)O1 (stereo not drawn) | 4.9 | < 0 | 34.6 | < 0 |
| COc1ccc(OC)c(NCc2ccc3nc(N)nc(N)c3c2Cl)c1 | 99.9 | > 100 | 96.1 | 94.2 |
| CC1COC2(CCN(c3nc(=O)c4cc(C(F)(F)F)cc([N+](=O)[O-])c4s3)CC2)O1 (stereo not drawn) | 6.95 | 12.6 | 14.7 | < 0 |
| Cc1ccc2c(c1C)NC(=O)C21NN=C(c2ccccc2)S1 (stereo not drawn) | 95.4 | 89.4 | 98.3 | 89.8 |
| CC(=O)Oc1ccccc1C(=O)Nc1ncc([N+](=O)[O-])s1 | < 0 | 4.44 | 12 | < 0 |
| CC[C@@H]([C@H](C)O)n1ncn(-c2ccc(N3CCN(c4ccc(OC[C@@H]5CO[C@@](Cn6cncn6)(c6ccc(F)cc6F)C5)cc4)CC3)cc2)c1=O | 45.5 | 50.3 | 88.9 | 83.4 |
